Inconclusive results are not listed. Active and inactive are the calls of the source. The calls were made as follows: active = hit-call score of the fitted dose curve at least 0.9, where 1 is the maximum; inconclusive = response in the unintended direction; inactive = score below 0.9.
Legend:
[1] = TOX21_p53_BLA_p2_viability: Viability Assessment in the Tox21 HCT-116 p53 Agonism Beta-lactamase Assay, Phase 2 (AID 2283591);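 also: actives lower the ATP signal meaning cytotoxicity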
In short: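 HCT116 p53-bla cells, 4000/well, dosed after 5 h plating (217-fold dilution of DMSO stocks) and incubated 16 h at 37C. Viability taken as cellular ATP by CellTiter-Glo luminescence after 30 min RT; signal loss marks cytotoxicity.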

[2] = biological target: Cellular tumor antigen p53 (Homo sapiens) (UniProt P04637); experiment: TOX21_p53_BLA_p2_ratio: Tox21 HCT-116 p53 Agonism Beta-lactamase Assay, Ratio, Phase 2 (AID 2283592)
Cellular tumor antigen p53 (Homo sapiens), sequence (P04637 whole entry, looked up): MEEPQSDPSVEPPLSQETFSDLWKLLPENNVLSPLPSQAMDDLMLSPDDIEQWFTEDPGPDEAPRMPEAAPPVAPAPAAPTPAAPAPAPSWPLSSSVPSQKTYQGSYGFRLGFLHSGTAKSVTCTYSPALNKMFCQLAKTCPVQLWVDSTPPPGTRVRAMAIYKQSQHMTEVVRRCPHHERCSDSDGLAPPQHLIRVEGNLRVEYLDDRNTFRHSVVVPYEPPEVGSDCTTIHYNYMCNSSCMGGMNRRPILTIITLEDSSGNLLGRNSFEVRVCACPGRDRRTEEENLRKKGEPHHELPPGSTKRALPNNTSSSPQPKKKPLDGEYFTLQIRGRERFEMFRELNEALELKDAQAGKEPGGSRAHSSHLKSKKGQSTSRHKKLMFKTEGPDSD
In short: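 An inducible beta-lactamase reporter in HCT116 cells signals p53 pathway activation. After 16 h chemical exposure at 37C, cells load CCF4-AM substrate for 2 h at room temperature; activity is the cleaved/uncleaved emission ratio relative to DMSO.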

[3] = biological target: Cellular tumor antigen p53 (Homo sapiens) (UniProt P04637); experiment: TOX21_p53_BLA_p3_ratio: Tox21 HCT-116 p53 Agonism Beta-lactamase Assay, Ratio, Phase 3 (AID 2283596)
In short: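 HCT116 p53-bla cells (4000/well) given compound in DMSO (217-fold dilution) after 5 h, incubated 16 h at 37C. CCF4-AM substrate 2 h at room temperature; 460/530 nm emission ratio, gain fitted against DMSO.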

[4] = TOX21_p53_BLA_p4_viability: Viability Assessment in the Tox21 HCT-116 p53 Agonism Beta-lactamase Assay, Phase 4 (AID 2283597);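 also: hits lower the luminescence signal meaning cytotoxicity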
In short: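 Compound exposure of HCT116 cells lasts 16 h at 37C, 5% CO2, with DMSO stocks diluted 217-fold. Cellular ATP is then quantified by CellTiter-Glo luminescence after 30 min at room temperature.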

[5] = biological target: Cellular tumor antigen p53 (Homo sapiens) (UniProt P04637); experiment: TOX21_p53_BLA_p5_ratio: Tox21 HCT-116 p53 Agonism Beta-lactamase Assay, Ratio, Phase 5 (AID 2283599)
In short: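 HCT-116 p53-bla cells (4000/well) plated 5 h, dosed with compound (217-fold DMSO dilution) for 16 h at 37 C; CCF4-AM substrate 2 h at room temperature. Activity is the 460/530 nm emission ratio (405 nm excitation), fitted in gain-of-signal direction versus DMSO.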

[6] = TOX21_p53_BLA_p5_viability: Viability Assessment in the Tox21 HCT-116 p53 Agonism Beta-lactamase Assay, Phase 5 (AID 2283600)
In short: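 Counter-readout for cytotoxicity: ATP-dependent luminescence from CellTiter-Glo, read in the beta-lactamase wells after 30 min at RT, following a 16 h compound exposure at 37C.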

[7] = biological target: Cellular tumor antigen p53 (Homo sapiens) (UniProt P04637); experiment: TOX21_p53_BLA_p4_ratio: Tox21 HCT-116 p53 Agonism Beta-lactamase Assay, Ratio, Phase 4 (AID 2283601)
In short: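 HCT-116 p53 beta-lactamase reporter cells (4000/well) preincubated 5 h, then compound (217-fold dilution of DMSO stock) for 16 h at 37C. CCF4-AM substrate added 2 h at room temperature; 460/530 nm emission ratio fitted upward versus DMSO.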

SMILES | outcome [1] | outcome [2] | outcome [3] | outcome [4] | outcome [5] | outcome [6] | outcome [7] | AC50 [1] | AC50 [2] | AC50 [3] | AC50 [4] | AC50 [5] | AC50 [6] | AC50 [7]
CC(CN(C)C)C(C)(O)Cc1ccc(Cl)cc1 (centres undefined) | inactive | inactive | inactive | inactive | inactive | inactive | inactive |  |  |  |  |  |  | 
C=C1C[C@@]23CC[C@H]4[C@@](C)(CCC[C@@]4(C)C(=O)O[C@@H]4O[C@H](CO)[C@@H](O)[C@H](O)[C@H]4O)[C@@H]2CC[C@]1(O[C@@H]1O[C@H](CO)[C@@H](O)[C@H](O[C@@H]2O[C@H](CO)[C@@H](O)[C@H](O)[C@H]2O)[C@H]1O[C@@H]1O[C@H](CO)[C@@H](O)[C@H](O)[C@H]1O)C3 | inactive | inactive | inactive | inactive | inactive | inactive | inactive |  |  |  |  |  |  | 
S=C1SCN(Cc2ccccc2)CN1Cc1ccccc1 | inactive | inactive | inactive | inactive | inactive | inactive | inactive |  |  |  |  |  |  | 
CCCCCCCCCCCCOCCOCCOCCOCCOCCOCCOCCOCCOCCO |  |  |  |  |  |  |  | 31.5 µM (active) | 13.5 µM (active) | 19.7 µM (active) | 20 µM (active) | 36.9 µM (active) | 23 µM (active) | 37.7 µM (active)
CC(C)COC(=O)c1ccc(N)cc1 | inactive | inactive | inactive | inactive | inactive | inactive | inactive |  |  |  |  |  |  | 
Cc1cc(C)cc(N)c1 | inactive | inactive | inactive | inactive | inactive | inactive | inactive |  |  |  |  |  |  | 
COc1ccc(OC)c(C(O)CNC(=O)CN)c1 (centres undefined) | inactive | inactive | inactive | inactive | inactive | inactive | inactive |  |  |  |  |  |  | 

Reference: PubChem BioAssay (EPA / NIEHS)
